Shown are actives, neighbours in structure and some others; about 2.4% of the full set was active somewhere.
D2 PAM-1: Beta-Arrestin HTS for Positive Allosteric Modulators of the Human D2 Dopamine Receptor: Potentiators | 360,000 compounds, 0.23% hits | AID 624464, 2012 | D(2) dopamine receptor (Homo sapiens), P14416 | DiscoveRx D2 beta-arrestin cells, luminescence, 90 min; 100% = 57 uM dopamine signal | potentiation, % (concentration not given with the values); in the data active means potentiation above about 50%
Target sequence (P14416 whole entry, looked up): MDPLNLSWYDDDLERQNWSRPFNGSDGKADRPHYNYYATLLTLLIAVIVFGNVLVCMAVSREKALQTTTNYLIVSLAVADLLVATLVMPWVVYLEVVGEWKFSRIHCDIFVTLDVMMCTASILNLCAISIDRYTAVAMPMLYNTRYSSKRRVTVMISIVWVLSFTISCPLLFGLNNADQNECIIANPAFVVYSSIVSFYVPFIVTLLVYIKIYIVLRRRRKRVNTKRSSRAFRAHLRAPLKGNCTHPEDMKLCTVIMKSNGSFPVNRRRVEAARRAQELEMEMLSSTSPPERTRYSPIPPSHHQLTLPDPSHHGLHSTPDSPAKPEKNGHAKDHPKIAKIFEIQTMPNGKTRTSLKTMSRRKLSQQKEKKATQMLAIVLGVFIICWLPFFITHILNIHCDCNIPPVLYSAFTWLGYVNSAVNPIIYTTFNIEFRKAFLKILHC
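PathHunter D2 cells, attached overnight at 37 deg C, received compound in DMSO plus dopamine at EC20 (50 nM final) for 90 min at 37 deg C. Beta-arrestin recruitment was read as luminescence after 1 h with detection reagent at ambient temperature.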
B2AR arrestin: qHTS assay of beta-arrestin-biased ligands of beta2-adrenergic receptor | Beta-2 adrenergic receptor (Homo sapiens), P07550 | beta-arrestin recruitment to beta2AR, cell-based reporter | Potency, µM (highest dose often 46.1 µM), most hits filed as activators | 330,000 compounds, 0.02% hits | AID 492947, 2010; active means well fitted activation curve with a large enough effect; further: nearly all actives have a fitted effect of over 65% in size
D2 PAM-2: HTS Assay for Positive Allosteric Modulators of the Human D2 Dopamine Receptor: Primary Screen for Potentiators | potentiation, % at 10 µM | 340,000 compounds, 0.34% hits | HEK293 T-REx D2, calcium flux, EC20 dopamine potentiation | D(2) dopamine receptor (Homo sapiens), P14416;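 active means potentiation over 3 SD above the plate norm, cut at about 30% in these data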
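Tetracycline-induced HEK293 T-REx cells force-coupled to calcium signalling expressed D2; compounds were pin-added after a 10 s baseline, read kinetically 180 s, then an EC20 dopamine challenge followed with a further 180 s calcium read.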
D2 ag-1: HTS Assay for Allosteric Agonists of the Human D2 Dopamine Receptor: Primary Screen for Agonists | activation, % at 2 µM | HEK293 T-REx D2 cells, calcium flux agonist mode | AID 485358, 2010 | D(2) dopamine receptor (Homo sapiens), P14416 | 340,000 compounds, 0.53% hits;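 active means activation over 3 SD above normal in the single-dose calcium agonist read, cut at about 30% in these data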
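Calcium-flux readout, 1 cycle/sec over 180 s following compound pin transfer, in inducible HEK293 Trex D2 cells (force-coupled); dopamine controls included. Positive calcium responses during this window marked compounds as potential agonists.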
D2 ag-2: Beta-Arrestin HTS for Positive Allosteric Modulators of the Human D2 Dopamine Receptor: Agonists; DiscoveRx PathHunter D2 beta-arrestin, luminescence, 90 min; 100% = 57 uM dopamine signal; activation, % (concentration not given with the values); D(2) dopamine receptor (Homo sapiens), P14416; AID 624465, 2012; 360,000 compounds, 0.084% hits; in the data active means activation above about 40%
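DiscoveRx PathHunter D2 beta-arrestin cells (2,100/well) attached overnight, then compound-stimulated 90 min at 37 C in HBSS/10 mM HEPES/0.1% Tween-20 buffer; beta-galactosidase complementation read by luminescence after 1 h at ambient temperature. Dopamine 57 uM final (EC100) as control.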
D2 antag: HTS Assay for Allosteric Antagonists of the Human D2 Dopamine Receptor: Primary Screen for Antagonists; D(2) dopamine receptor (Homo sapiens), P14416; HEK293 TREx D2 cells, calcium flux, dopamine EC80; inhibition, % at 10 µM; 340,000 compounds, 2% hits; AID 485344, 2010; in the data active means inhibition above about 30%; inactive means below that, where a call was filed
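Compounds are added to dye-loaded, induced HEK293 T-REx cells coupled to calcium release via D2; after a 3 min kinetic read an EC80 dopamine stimulus is given and fluorescence is recorded for 3 more min.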
Each line names hits and unclear results; the compound was inactive in the other large screens.

O=C(O)CCc1ccc(-c2cccs2)n1CCC(=O)O	none
COc1ccc(-c2cc(C(=O)NCc3ccc(F)cc3)no2)cc1	none (no result: D2 PAM-1, B2AR arrestin, D2 ag-2, D2 antag)
COc1ccc(Cl)cc1NC(=O)CN(C)C(=O)c1ccc(OCc2ccccc2)c(OC)c1	D2 antag 37
COc1ccc(C(=O)Nc2cccc(OC(=O)c3ccco3)c2)cc1	none
CC12CC3CC(C1)CC(C(=O)NNC(=O)c1ccncc1)(C3)C2	none (no result: D2 PAM-2, D2 ag-1, D2 antag)
CC1(c2ccccc2)NC(=O)N(CC(=O)Nc2ccc(S(=O)(=O)NC3=NCCCCC3)cc2)C1=O (stereo not drawn)	none (no result: B2AR arrestin, D2 PAM-2, D2 ag-1, D2 antag)
CCOC(=O)C1=C(COc2ccc(F)cc2Cl)NC(=O)NC1c1cc(C)ccc1C (stereo not drawn)	none
O=C(CN1C(=O)c2ccc([N+](=O)[O-])cc2C1=O)Nc1ccccc1N1CCCC1	D2 PAM-1 inconclusive
C=C(C)Cn1c(SCC(=O)O)nc2c1c(=O)[nH]c(=O)n2C	none
O=C(CN1CCN(C(c2ccccc2)c2ccccc2)CC1)N1CCN(c2ccccc2)CC1	none
COc1cccc(-c2nn(-c3ccccc3)cc2/C=C\C(=O)c2cccs2)c1	none
Cc1ccc(NC(=O)CSCC#N)cc1	D2 antag 87
COc1ccccc1-c1cc(C(=O)NC2CCCC2)no1	none (no result: D2 PAM-2)
Cc1ccc(S(=O)(=O)NCC(c2cccnc2)N2CCN(Cc3ccccc3)CC2)cc1 (stereo not drawn)	none
O=C(O)c1ccc(-c2ccc(/C=c3/sc4nc5ccccc5n4c3=O)o2)cc1Cl	D2 ag-1 48, D2 antag 34
CN(CC(=O)Nc1ccccc1C(F)(F)F)C(=O)c1ccccc1Sc1ccccc1C#N	none
O=C1NN(c2ccccc2)C(=O)C2C3C=CC(C4CC34)C12 (stereo not drawn)	none
Cc1ncc(CO)n1Cc1ccc(Cl)cc1	none (no result: B2AR arrestin, D2 PAM-2, D2 ag-1, D2 antag)
O=C(Nc1ccc(Cl)c(C(F)(F)F)c1)NC1CC2CCCC(C1)N2Cc1ccccc1 (stereo not drawn)	D2 antag 48 (no result: D2 PAM-2)
CCOc1ccccc1NC(=O)NCc1ccccc1	D2 antag 42
CCC(C)(C)NC(=O)c1ccc2c(c1)S(=O)(=O)c1ccccc1C2=O	D2 PAM-1 71 (no result: B2AR arrestin)
O=C(O)c1ccc(NS(=O)(=O)c2ccc(N3C(=O)CCC3=O)cc2)cc1	D2 antag 39
O=C(COc1ccccc1)NCC(c1ccco1)N1CCN(c2ccccc2F)CC1 (stereo not drawn)	D2 ag-1 34, D2 ag-2 inconclusive
CCN1CCCC(NC(=O)c2cc([N+](=O)[O-])ccc2OC)C1 (stereo not drawn)	D2 antag 39
COc1ccc(S(=O)(=O)N(C)C)cc1NC(=O)CCCSc1ccccc1	D2 antag 47.7 (no result: D2 PAM-2)
Cc1ccc(C2CN=NC23CCc2ccccc2C3=O)cc1 (stereo not drawn)	none
NS(=O)(=O)c1ccc(CNC(=O)CCSCCC(=O)NCc2ccc(S(N)(=O)=O)cc2)cc1	D2 antag 33
COC(=O)c1ccccc1-n1c(CCC(=O)O)ccc1-c1ccccc1	none
CC(C)c1cccc(OCC(=O)Nc2ccc(S(=O)(=O)Nc3ccccn3)cc2)c1	none (no result: D2 PAM-2)
COC(=O)C1(C)NC(c2ccc(F)cc2)C2C(=O)N(c3ccc(C)cc3)C(=O)C21 (stereo not drawn)	none
O=C(OC1CSc2nc3ccccc3n2C1)c1ccco1 (stereo not drawn)	none
COc1ccc2c(=O)c(C(=O)O)c(-c3ccc4c(c3)OCO4)n(C)c2c1	none
COc1cccc(OC)c1C(=O)NC(=O)Nc1c(F)c(F)c(F)c(F)c1F	none
CCN(CC)C(=O)c1ccc(C)c(Br)c1	D2 antag 31
CCCNC(=S)N1CCC(C(=O)c2ccc(F)cc2)CC1	D2 PAM-2 35
COc1cc(C(C)=O)ccc1OCC(O)CN1CCN(c2ccc(C)cc2C)CC1 (stereo not drawn)	none
CCOC(=O)N1CCN(C(=O)c2ccc(Cn3c(=S)[nH]c4cc5c(cc4c3=O)OCO5)cc2)CC1	D2 antag 31.2
O=C(CCN1CCN(c2ccccc2)CC1)Nc1ccc(Cl)cc1	none
O=C(CN1CCc2cc3c(cc2C1)OCCCO3)Nc1c(F)cccc1F	D2 antag 42
FC(F)(F)c1ccc(Cl)c(N/N=C/c2ccc(N3CCOCC3)s2)c1	D2 PAM-1 72.3, D2 ag-2 inconclusive (no result: D2 PAM-2, D2 ag-1, D2 antag)
CC(Sc1nnnn1C1CC1)C(=O)N1CC(=O)Nc2ccccc21 (stereo not drawn)	D2 antag 47
CCc1ccc(C(=O)c2cn(CC(=O)NCc3ccc(C)cc3)c3nc(C)ccc3c2=O)cc1	none (no result: D2 PAM-1, B2AR arrestin, D2 ag-2, D2 antag)
CCC1(Cc2ccccc2)NC(=O)c2ccccc2O1 (stereo not drawn)	none
CN1C(=O)C2(C(C#N)=C(N)N(c3cc(Cl)cc(Cl)c3)C3=C2C(=O)CC(C)(C)C3)c2ccccc21 (stereo not drawn)	D2 antag 33 (no result: B2AR arrestin)
Nc1ccc2oc3ncccc3c(=O)c2c1	none
Cc1ccc(-c2nc3c(c(=O)c4ccccc4n3C)c(=O)n2Cc2ccco2)cc1	D2 antag 35.6
Cc1cc(OCc2nn[nH]n2)c2c(-c3ccccc3)cc(=O)oc2c1	D2 antag 51.1
COc1ccc(NC(=O)CCCNC(=O)c2ccc(Cl)cc2)c(OC)c1	D2 antag 30
Cc1ccc(C)c(OCC(=O)NCC(c2ccco2)N2CCCCC2)c1 (stereo not drawn)	none
CC1OC(OC2C(OC3C(O[C@H]4CC[C@]5(C)C6C=C[C@]78OC[C@@]9(CC[C@@H](C)[C@H](C)C97)[C@H](O)C[C@@]8(C)[C@]6(C)CC[C@H]5C4(C)C)OC(C)C(O)C3O)OC(CO)C(O)C2O)C(O)C(O)C1O (stereo partly drawn)	D2 ag-1 43, D2 antag 32 (no result: D2 PAM-1, D2 ag-2)
CCOC(=O)N1CCN(C(=O)CNC(=O)c2nn(-c3ccc(OC)c(Cl)c3)c(=O)c3ccccc23)CC1	D2 PAM-2 43
COc1cccc(N2C(=O)CSC23C(=O)N(CC(=O)Nc2cccc(Cl)c2)c2ccccc23)c1 (stereo not drawn)	none (no result: D2 PAM-1, B2AR arrestin, D2 ag-2, D2 antag)
O=C(Nc1nc2c(s1)CN(Cc1ccccc1)CC2)C1CCC1	D2 antag 51
O=C(c1ccc(Cl)s1)N1CCN(c2ccccc2)CC1	none
COc1ccc2cc(/C(C)=N/NC(=S)Nc3cc(S(=O)(=O)N4CCOCC4)ccc3N3CCOCC3)ccc2c1	none (no result: D2 PAM-1, D2 ag-2)
O=C(NCCN1C(=O)S/C(=C\c2cccnc2)C1=O)c1ccc([N+](=O)[O-])s1	D2 antag 33
O=C(COc1ccccc1)NCC(c1ccco1)N1CCN(c2ccc(F)cc2)CC1 (stereo not drawn)	none
Cc1ccc(NC2=NCC(=O)N2c2ccc3c(c2)OCCO3)c(C)c1	D2 PAM-2 31

Screens deposited in PubChem by National Center for Advancing Translational Sciences (NCATS).
